Measurements published in PubChem BioAssay.
Values without a mark were called inactive. The rule behind the calls is not given here.

Target: Pantothenate synthetase (Mycobacterium tuberculosis (strain ATCC 25618 / H37Rv)) (UniProt P9WIL5)
Assay: Coupled enzyme confirmation of inhibitors against recombinant Mtb PanC (AID 375);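 note: 0% = full reaction with vehicle and 100% = no enzyme background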
Settings: coupled enzyme assay; at 10 µM, hits give high values

Chain of Pantothenate synthetase (Mycobacterium tuberculosis (strain ATCC 25618 / H37Rv)) (P9WIL5 whole entry, looked up): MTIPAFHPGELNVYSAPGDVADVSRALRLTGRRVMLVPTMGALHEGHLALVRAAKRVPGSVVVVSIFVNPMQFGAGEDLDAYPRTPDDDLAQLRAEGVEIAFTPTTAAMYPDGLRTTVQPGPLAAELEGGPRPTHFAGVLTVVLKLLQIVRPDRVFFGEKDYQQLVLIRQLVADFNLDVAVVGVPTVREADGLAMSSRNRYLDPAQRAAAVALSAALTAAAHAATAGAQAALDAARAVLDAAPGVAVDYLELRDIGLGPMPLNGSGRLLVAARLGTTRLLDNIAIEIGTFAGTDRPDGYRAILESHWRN

Question: Which inhibition does the source give for `O=C(NCc1ccco1)c1cc2sccc2n1Cc1ccccc1` here?
Answer: 0%

Question: How did the inhibition turn out when `O=C(NC1CCCCC1)c1nc2c(nnn2Cc2ccccc2Cl)c(=O)[nH]1` was run?
Answer: 0%

Question: How did the inhibition turn out when `Cc1cc(=O)oc2c1c(C)nn2-c1ccc(C(=O)OC(C)C)cc1` was run?
Answer: 0%

Question: Which inhibition does the source give for `Cc1cccc(-n2nnc(C(=O)NCc3ccccc3)c2N)c1` here?
Answer: 0%

Question: How did the inhibition turn out when `COc1ccc(CCn2c(N)c(C#N)c3nc4ccccc4nc32)cc1OC` was run?
Answer: 0%

Question: How did the inhibition turn out when `CC1C(c2ccccc2)N(C)CCC12NC(=O)NC2=O` (stereo not given) was run?
Answer: 1%

Question: With `O=C1CCCC2=C1C(c1ccsc1)CC(=O)N2c1ccccc1` (stereo not given) as the molecule, how does the inhibition read?
Answer: 0%

Question: For `COc1nc(-c2ccc(Cl)cc2)ccc1-c1noc(-c2ccncc2)n1`, which inhibition is on record?
Answer: 4%

Question: For `COc1ccccc1OCC(=O)N1CCN(c2ccccc2OC)CC1`, which inhibition is on record?
Answer: 0%

Question: For `O=C(CN1C(=O)c2ccccc2C1=O)NCC1COc2ccccc2O1` (stereo not given), which inhibition is on record?
Answer: 0%

Question: With `CCCCC(NC(C)=O)c1nc2ccccc2n1CCC` (stereo not given) as the molecule, how does the inhibition read?
Answer: 0%

Question: With `Cn1c(C(=O)OC(C(=O)NC2CCCC2)c2cccnc2)cc2sccc21` (stereo not given) as the molecule, how does the inhibition read?
Answer: 0%

Question: `CCn1cc(C(=O)NCCCOC)c(=O)c2cc(S(=O)(=O)N(C)C3CCCCC3)ccc21` was tested. Which inhibition did it give?
Answer: 2%

Question: `O=C(NC1CC1)c1cccc(Nc2ccc(-c3ccc4c(c3)OCCO4)nn2)c1` was tested. Which inhibition did it give?
Answer: 1%

Question: `Cn1c(C(=O)NCCCN2CCN(c3ccc(F)cc3)CC2)cc2c(=O)n(C)c3ccccc3c21` was tested. Which inhibition did it give?
Answer: 0%

Question: Which inhibition does the source give for `O=c1c2ccccc2nnn1CSc1nc2cc(Cl)ccc2c(=O)n1Cc1ccco1` here?
Answer: 7%

Question: How did the inhibition turn out when `CC(NC(=O)C1CC1)C(c1cccs1)N1CCN(c2ccccc2)CC1` (stereo not given) was run?
Answer: 0%

Question: How did the inhibition turn out when `COc1nc(C)ccc1-c1noc(-c2ccncc2)n1` was run?
Answer: 2%

Question: With `Cc1cccc(N2CCN(C(=O)CCn3c(=S)[nH]c4cc5c(cc4c3=O)OCO5)CC2C)c1` (stereo not given) as the molecule, how does the inhibition read?
Answer: 9%

Question: For `COC(=O)c1onc(C(=O)c2ccccc2)c1C(=O)OC`, which inhibition is on record?
Answer: 0%

Question: For `Nc1cc(C(=O)O)ccc1Nc1ccc(F)c(F)c1`, which inhibition is on record?
Answer: 5%

Question: Which inhibition does the source give for `CCCCSc1cc(C)nc2ncnn12` here?
Answer: 0%

Question: With `Cc1nc(NCc2ccco2)c2oc3ccccc3c2n1` as the molecule, how does the inhibition read?
Answer: 4%

Question: Which inhibition does the source give for `O=C(Cc1ccc(Br)cc1)N1CCCCCC1` here?
Answer: 1%

Question: How did the inhibition turn out when `O=C(NCc1ccco1)C(c1ccco1)N(C(=O)Cn1nnc2ccccc21)c1ccc2c(c1)CCC2` (stereo not given) was run?
Answer: 0%

Question: `CSc1nc(NC(C)(C)C)nc(Oc2ccc(=O)[nH]n2)n1` was tested. Which inhibition did it give?
Answer: 0%

Question: With `COc1cc(N=c2ssnc2Cl)cc(OC)c1` as the molecule, how does the inhibition read?
Answer: 1%

Question: Which inhibition does the source give for `CC1(C)CC(=O)C(C=NCCO)=C(O)C1` here?
Answer: 0%

Question: `CC(C)OC(=O)C(C)(C)Oc1ccc(C(=O)c2ccc(Cl)cc2)cc1` was tested. Which inhibition did it give?
Answer: 0%

Question: For `O=C(NCCN1C(=O)C2C3C=CC(C3)C2C1=O)Nc1ccccn1` (stereo not given), which inhibition is on record?
Answer: 0%

Question: With `COc1cccc(NS(=O)(=O)c2cc(C)sc2C)c1` as the molecule, how does the inhibition read?
Answer: 0%

Question: `CCC(C)NC(=O)CCNS(=O)(=O)c1ccc(Br)cc1` (stereo not given) was tested. Which inhibition did it give?
Answer: 0%

Question: `CCOc1ccccc1NC(=O)C1CCCN(S(=O)(=O)c2cccc3cccnc23)C1` (stereo not given) was tested. Which inhibition did it give?
Answer: 6%

Question: `CN(C=O)CP(=O)(O)CCN1CCCC1=O` was tested. Which inhibition did it give?
Answer: 0%

Question: `COc1ccc(C(=O)CSc2nnc(C3CCCCC3)n2N)c(OC)c1` was tested. Which inhibition did it give?
Answer: 0%

Question: With `COc1cc(NC(=O)C2CCCN2S(=O)(=O)c2cccc3cccnc23)cc(OC)c1OC` (stereo not given) as the molecule, how does the inhibition read?
Answer: 0%

Question: How did the inhibition turn out when `CCc1ccccc1NC(=O)C(CC)Sc1nc2cc3c(cc2c(=O)n1Cc1ccco1)OCO3` (stereo not given) was run?
Answer: 0%

Question: Which inhibition does the source give for `Cc1ccc(C2Nc3ccccc3-c3nc4ccccc4n32)o1` (stereo not given) here?
Answer: 0%

Question: `CCn1c(SCC(=O)N2c3ccccc3CCc3ccccc32)nc2c1c(=O)n(C)c(=O)n2C` was tested. Which inhibition did it give?
Answer: 1%

Question: Which inhibition does the source give for `Cc1onc(-c2ccccc2Cl)c1C(=O)NCc1cccnc1` here?
Answer: 0%
